Results filed as inconclusive are left out. The source made the active and inactive calls. The calls were made as follows: active = hit-call score of the fitted dose curve at least 0.9, where 1 is the maximum; inconclusive = response in the unintended direction; inactive = score below 0.9.
Experiments:
[1] = target: Cellular tumor antigen p53 (Homo sapiens) (UniProt P04637); experiment: TOX21_p53_BLA_p3_ratio: Tox21 HCT-116 p53 Agonism Beta-lactamase Assay, Ratio, Phase 3 (AID 2283596)
Procedure, shortened: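 HCT116 p53-bla cells (4000/well) given compound in DMSO (217-fold dilution) after 5 h, incubated 16 h at 37C. CCF4-AM substrate 2 h at room temperature; 460/530 nm emission ratio, gain fitted against DMSO.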

[2] = target: Cellular tumor antigen p53 (Homo sapiens) (UniProt P04637); experiment: TOX21_p53_BLA_p5_ratio: Tox21 HCT-116 p53 Agonism Beta-lactamase Assay, Ratio, Phase 5 (AID 2283599)
Procedure, shortened: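 HCT-116 cells carrying a p53-inducible beta-lactamase reporter were seeded at 4000 cells/well and dosed after 5 h with compound in DMSO (217-fold dilution). After 16 h at 37C, CCF4-AM substrate was added for 2 h, and the 460/530 nm emission ratio was scored as gain-of-signal versus DMSO.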

[3] = target: Cellular tumor antigen p53 (Homo sapiens) (UniProt P04637); experiment: TOX21_p53_BLA_p4_ratio: Tox21 HCT-116 p53 Agonism Beta-lactamase Assay, Ratio, Phase 4 (AID 2283601)
Procedure, shortened: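 HCT116 cells carrying an inducible beta-lactamase reporter were plated at 4000 cells/well, rested 5 h, then exposed to compounds in DMSO (217-fold dilution) for 16 h at 37C. CCF4-AM substrate was loaded 2 h at room temperature; 460/530 nm emission ratio scored gain-of-signal versus DMSO.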

[4] = TOX21_p53_BLA_p4_viability: Viability Assessment in the Tox21 HCT-116 p53 Agonism Beta-lactamase Assay, Phase 4 (AID 2283597);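 also: hits lower the luminescence signal meaning cytotoxicity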
Procedure, shortened: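 Following a 16 h exposure at 37C, the treated HCT116 wells were first read for the FRET ratio. They were then lysed with CellTiter-Glo, and ATP luminescence was recorded after 30 min at room temperature.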

[5] = TOX21_p53_BLA_p5_viability: Viability Assessment in the Tox21 HCT-116 p53 Agonism Beta-lactamase Assay, Phase 5 (AID 2283600)
Procedure, shortened: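 After the 460/530 nm beta-lactamase measurement, the wells received an ATP-detection luciferase reagent; signal was read 30 min later at RT. Compound treatment lasted 16 h on cells pre-incubated 5 h post-seeding.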

Measured: AC50

Cellular tumor antigen p53 (Homo sapiens), sequence (P04637 whole entry, looked up): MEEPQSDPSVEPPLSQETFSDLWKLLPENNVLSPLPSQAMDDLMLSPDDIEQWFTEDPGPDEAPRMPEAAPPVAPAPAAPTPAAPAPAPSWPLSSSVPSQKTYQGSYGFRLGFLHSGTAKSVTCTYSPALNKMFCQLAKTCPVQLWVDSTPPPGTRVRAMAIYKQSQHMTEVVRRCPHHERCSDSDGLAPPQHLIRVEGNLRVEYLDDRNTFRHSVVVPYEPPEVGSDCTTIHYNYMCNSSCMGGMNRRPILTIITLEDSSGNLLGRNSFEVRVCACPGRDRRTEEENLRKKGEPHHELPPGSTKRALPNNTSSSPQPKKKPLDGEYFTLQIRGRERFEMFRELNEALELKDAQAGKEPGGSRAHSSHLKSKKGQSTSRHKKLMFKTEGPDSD

Cc1ccc(S(N)(=O)=O)cc1
inactive: [1] | [2] | [3]

CCCCCCCCCCCCN1CCCCCC1=O
inactive: [1] | [2] | [3]

NC1CCCCC1N (stereo not given)
inactive: [4] | [2] | [5] | [3]

CCC(=O)O[C@@H]1C[C@H]2CC[C@]1(C)C2(C)C
inactive: [1] | [2] | [3]

CSCCC=O
inactive: [1] | [2] | [5] | [3]

C1CCCCC1
inactive: [4] | [2] | [5] | [3]

O=c1c(O)c(-c2ccc(O)cc2)oc2cc(O)cc(O)c12
inactive: [1] | [2] | [3]

C[C@H]1C[C@@H](O)CC(C)(C)C1
inactive: [1] | [2] | [3]

CC(C)C(OC(=O)c1ccccc1)C(C)(C)COC(=O)c1ccccc1 (stereo not given)
inactive: [4] | [2] | [5]

O=[N+]([O-])c1cccc(Cl)c1
inactive: [1] | [2] | [3]

CCC(C)=O
inactive: [4]

Cc1ccc(N)c(S(=O)(=O)O)c1
inactive: [1] | [2] | [5] | [3]

CCCCCCOC(=O)C(C)C
inactive: [1] | [2] | [3]

OCCc1ccccc1
inactive: [1] | [2] | [3]

COc1ccccc1[N+](=O)[O-]
inactive: [1] | [2] | [3]

CC(C)(CO)[C@@H](O)C(=O)NCCC(=O)O
inactive: [1] | [2] | [3]

CCCOCCO
inactive: [4] | [2] | [5]

O=C(O)COCC(=O)O
inactive: [1] | [5] | [3]

CC(C)C[C@H](NC(=O)OCC1c2ccccc2-c2ccccc21)C(=O)O
inactive: [4] | [2] | [5]

CCCCCCCCCCCCCCCC(=O)OC/C=C(C)/C=C/C=C(C)/C=C/C1=C(C)CCCC1(C)C
inactive: [1] | [5] | [3]

CC(=O)OCCCc1ccccc1
inactive: [1] | [2] | [3]

O=c1[nH]c(=O)c2cn[nH]c2[nH]1
inactive: [1] | [2] | [5] | [3]

COC(C)(C)CCCC(C)CC=O (stereo not given)
inactive: [1] | [2] | [5] | [3]

CC(C)CCCCCCCCCCCCCCC(=O)O
inactive: [1] | [2] | [3]

C1CCOC1
inactive: [1] | [3]

[Cl][Au]([Cl])[Cl]
active: [4] 70.7 µM | [3] 37.8 µM
inactive: [2] | [5]

C=CCCC(=O)/C=C/C1C(C)=CCCC1(C)C (stereo not given)
inactive: [4] | [2] | [5] | [3]

C=C[Si]1(C)O[Si](C)(C=C)O[Si](C)(C=C)O[Si](C)(C=C)O1 (stereo not given)
inactive: [1] | [5] | [3]

CCOC(=O)c1ccc(N)cc1
inactive: [1] | [2] | [3]

COCCc1ccc(OCC(O)CNC(C)C)cc1 (stereo not given)
inactive: [1] | [2] | [3]

CCCCCCC(CO)CCCC (stereo not given)
inactive: [1] | [2] | [3]

N#Cc1ccc(CC(=O)c2cccc(C(F)(F)F)c2)cc1
inactive: [1] | [2] | [5] | [3]

CCCCCC(=O)CC
inactive: [1] | [2] | [5] | [3]

CC/C=C\CCOC(=O)CC
inactive: [1] | [2] | [3]

COc1ccc(CCC(C)=O)cc1
inactive: [1] | [2] | [3]

CCCC(=O)OCCc1ccccc1
inactive: [1] | [2] | [3]

From PubChem BioAssay (EPA / NIEHS)
